Bioassay records as filed in PubChem.
Pf growth 48h = P. falciparum growth inhibition at 48 hours (one generation); P. falciparum luciferase growth in erythrocytes, 48 h; Potency, µM (series often up to 28.7 µM), for the others: top-dose activity change, negative = inhibition, most hits filed as inhibitors; hit rate 5.9% among 310,000; further: potency means the concentration at half of the fitted maximal effect
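Firefly luciferase activity from engineered P. falciparum reports growth; inhibitors lower the luminescent signal. Cultures contained 2% hematocrit erythrocytes at 0.1% final parasitemia.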
HCMV antiviral = blocks human cytomegalovirus replication; HFF cells, HCMV-luciferase reporter, 72 h; active compounds read low; activity change, negative = inhibition, % at 57.5 µM; hit rate 4.5% among 410,000; AID 1259415; in the data active means activity change below about -60%; inconclusive means no clear call, values can overlap the other calls; inactive means above about -39%
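Luciferase read-out from HCMV-luciferase-infected HFFs (MOI 1 PFU/cell) 72 h post infection at 37C; compounds added after 16 h cell attachment; activity normalized between buffer-only basal and Salinomycin (10uM) inhibitor controls.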
Pf growth 96h = P. falciparum growth inhibition at 96 hours. P. falciparum luciferase reporter growth, 96 h. Potency, µM (doses to about 28.7 µM), for the others: at the highest dose activity change, negative = inhibition, actives largely listed as inhibitors. hit rate 6.9% among 320,000. AID 504834; further: potency means the concentration at half of the fitted maximal effect
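Delayed-death screen, second-generation endpoint: infected erythrocytes, 2% hematocrit, 0.05% parasitemia final; 96 hours at 37 C, 5% CO2; luciferase detection reagent; luminescence decrease equals reduced growth.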
HCV inh = blocks hepatitis C virus. Huh7.5.1 HCVcc-Cre infection, luciferase reporter, 44 h. Potency, µM (highest dose often 41.8 µM), inactives show at the highest dose activity change, negative = inhibition, actives largely listed as inhibitors. hit rate 3.4% among 340,000. AID 651820; further: potency means the concentration at half of the fitted maximal effect
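After 44 h co-culture of compound, cells and HCVcc-Cre (~0.5 moi), substrate is added for 15 min at room temperature and luciferase measured over 15 sec. Cells were seeded at 1,000/well and pre-cultured 4 h.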
* hit, by the source's call; ? = inconclusive; / = no result shown; ! = a repeat was not active; [ ] = dose if it differs, or a comment. An excerpt weighted towards active compounds, which were near 13% of everything screened. Unless noted, the call rests on the fitted dose curve; in most records, active means well fitted inhibition curve with a large enough effect; inconclusive means small, poorly fitted or top-dose-only effect, or another doubt; inactive means no such curve, though single readings can be large or run the other way. On the % scale 0 is the no-effect control and ±100 the full control effect.

SMILES	Pf growth 48h	HCMV antiviral	Pf growth 96h	HCV inh
Cc1cccc(C(=O)N2CCC(C)(C(=O)NS(=O)(=O)C3CC3)C2)c1C (stereo unspecified)	/	-17.2	/	/
COc1ccc(N2CC(NC(=O)C3CCCCC3)CC2=O)cc1OC (stereo unspecified)	/	-35.2	/	/
CCN(CC)c1ccc(S(=O)(=O)N2CCOCC2)cc1NC(=O)COC(=O)/C=C/c1ccccc1	/	?	/	-24.7%
CCOC(=O)C1(CCCc2ccccc2)CCN(CCCn2cccn2)CC1	?	-24.7	10.4µM*	?
COc1ccc(S(=O)(=O)N2CCN(C3Cc4ccccc4C3)CC2)cc1	47.8%	19.6	10.4µM*	-11.4%
CCc1c(C)nc2ncnn2c1NCCc1ccc(OC)cc1	?	-92.0*	?	5.62µM*
N#CCc1nc2c3c4c(sc3ncn2n1)CCCC4	/	?	10.4µM*	-4.4%
CC1(C(=O)Nc2cccc(OC(F)(F)F)c2)Cc2c(-c3ccc4c(c3)OCO4)ccnc2O1 (stereo unspecified)	/	-60.3*	/	/
COC(=O)Cc1cc(=O)[nH]c(/N=C(\N)Nc2ccccc2C)n1	-1.6%	-29.8	-1.9%	-0.8%
CCc1cccc(NC(=O)C2CCN(c3ncnc4sc(C)c(C)c34)CC2)c1	/	-39.2	/	11.2µM*
Cc1ccc(C(=O)NC(C)c2ccccc2)cc1S(=O)(=O)N1CCOCC1 (stereo unspecified)	?	-19.6	0.2%	5.1%
Cn1c(=O)c([N+](=O)[O-])c(NCc2ccccc2)c2ccccc21	-0.2%	15.5	8.28µM*	3.2%
COc1cccc(NC(=O)N(Cc2c[nH]c3ccccc23)C2CCCCCC2)c1	/	-39.1	/	/
COc1ccccc1C1Nc2cccc3cccc(c23)N1	?	-26.5	-10.1%	1.0%
CC(=O)OC1CC[C@]2(C#N)[C@H]3CC[C@]4(C)[C@H](C5C=CC(=O)O5)CCC4(O)C3CCC2(O)C1 (stereo partly specified)	/	-93.3*	-14.2%	2.4%
Cc1cccc(COc2ncnc3nc[nH]c23)c1	8.9%	4.1	-20.1%	3.98µM*
NC(=O)c1ccccc1OCC(=O)N1CCC(Cc2ccccc2)CC1	?	-68.4*	-24.9%	8.91µM*
COC(=O)C(C(=O)OC)c1ncccc1NS(=O)(=O)c1ccc(C)cc1	/	-10.3	/	/
CCOc1ccc(-c2cc(-c3nc(-c4cc(OC)c(OC)c(OC)c4)no3)[nH]n2)cc1Cl	/	-7.0	/	/
CC(=O)c1ccc(NC(=O)c2cc3c(=O)oc4ccc(C)cc4c3s2)cc1	/	-93.0*	/	/
Cc1ccc(Nc2nc(NCC3CC3)nc3ccsc23)c(C)c1	/	-82.1*	/	/
Cc1ccc(/C=N/n2c(COc3ccccc3)n[nH]c2=S)o1	16.1%	-90.4*	2.6%	7.2%
COc1ccc(CN2CCN(S(=O)(=O)c3ccc(NC(C)=O)cc3)CC2)c(OC)c1OC	?	-97.5*!	13.1µM*	-10.6%
O=C1C(=Cc2ccco2)C(=O)c2ccccc21	3.4%	-22.4	16.5µM*	1.1%
O=C(Cc1ccc(Cl)cc1)NCC(=O)N1CCCCCC1	?	25.0	11.7µM*	11.0%
SMILES	Pf growth 48h	HCMV antiviral	Pf growth 96h	HCV inh
Cc1cc(C)cc(OCC(=O)Nc2nc(-c3cccnc3)cs2)c1	?	18.2	14.7µM*	?
CCCNC(=O)Cn1c(=O)/c(=C\c2ccc(-c3ccc([N+](=O)[O-])cc3)o2)s/c1=C\C(=O)C(C)(C)C	9.28µM*	/	?	?
Clc1ccc2c(c1)C(C1=NCCN1)c1ccccc1CS2 (stereo unspecified)	?	-15.7	-18.3%	?
CCCCn1c(N)c(N(CCOC)C(=O)c2cc(-c3ccc(F)cc3)nc3ccccc23)c(=O)[nH]c1=O	?	-18.5	?	4.3%
COc1cccc(C2CC(c3cccs3)=NN2C(=O)c2ccco2)c1O (stereo unspecified)	?	-38.2	?	14.1µM*
CCN(CC)[C@@H](C)CN1c2ccccc2Sc2ccccc21	-26.3%[12.8 µM]	/	6.42µM*	/
O=C(N/N=C/c1c(Cl)cccc1Cl)c1n[nH]c2c1CCCC2	107.6%	?	-7.0%	?
Cc1ccc(-c2nc(CCNC(=O)C(=O)Nc3ccc(C)c(C)c3)cs2)cc1	/	89.4	/	/
Cc1cc(C(=O)COC(=O)Cc2n[nH]c(=O)c3ccccc23)c(C)n1-c1ccc2c(c1)OCCO2	-13.5%	-77.1*	?	-26.7%
CCn1c(SC)nc2c(c1=O)SC(C)C2 (stereo unspecified)	?	26.2	2.33µM*	-14.5%
Cc1ccc(NC(=O)C(=O)NCCCN2CCOCC2)cc1C	/	31.4	/	/
CN(C)c1cccc(C(=O)N2CCC(c3ccncc3)CC2)c1	/	-30.5	/	/
CC(=O)c1c(C)[nH]c(C(=O)CSc2nnc(-c3cccs3)n2Cc2ccccc2)c1C	9.28µM*	-13.1	/	2.82µM*
CC1=C(C(=O)N2CCCCCC2)CC(CC(=O)NCCc2ccccn2)C(=O)N1CCCN1CCCC1=O (stereo unspecified)	/	-84.1*	/	/
COc1ccc(NC(=O)Cc2ccccc2)cn1	32.8%	-30.0	5.22µM*	16.5%
COc1cccc(C(O)c2nc(-c3ccncc3)cs2)c1 (stereo unspecified)	/	-75.6*	/	/
COc1ccc(-n2ncc(C(=O)NCc3ccc4c(c3)OCO4)c2C2CCN(C(=O)OC(C)(C)C)CC2)cc1	/	0.0	/	/
COc1cc(Cl)c(C)cc1NC(=O)c1cnc(N2CCOCC2)c2ccccc12	/	-4.0	/	/
COc1cccc(C(=O)N2c3ccccc3Sc3ccccc32)c1	10.4µM*	-34.3	102.2%	?
COc1cn(CC(=O)Nc2ccc(F)cc2)c(CN2CCCCC2)cc1=O	/	19.1	/	/
CC(C)(c1ccccc1)c1ccc(OCC(O)CN2CCCC2)cc1 (stereo unspecified)	13.1µM*	-31.6	-30.8%	?
O=C(c1ccccc1F)c1cn(Cc2ccccc2)c2ccccc12	-18.6%	-27.5	-16.2%	-11.0%
COc1ccc(-n2nnc3c(SCC(=O)Nc4ccc5c(c4)OCCO5)ncnc32)cc1	7.7%	/	/	/
CCOC(=O)c1c(C)[nH]c(C)c1S(=O)(=O)N1CCC(C(=O)Nc2cc(Cl)ccc2OC)CC1	/	-11.5	/	/
Cc1ccc(NC(=O)Cn2c(=O)c(C)nc3ccccc32)cc1	-0.9%	-28.5	42.6%[5.75 µM]	2.2%
CCc1ccc2c(c1)N(C[C@H](C)CN(C)C)c1ccccc1S2	16.9µM*	/	15.1µM*	/
CSCCC1Nc2ccc(S(=O)(=O)N3CCOCC3)cc2NC1=O (stereo unspecified)	-23.9%	-7.0	10.4µM*	17.6%
COc1ccc(CCNC(=O)c2cc3c(=O)[nH]c4ccc(C)cc4c3s2)cc1OC	/	-5.7	/	/
C=CCNS(=O)(=O)c1ccc(OCC(=O)OCC)cc1	2.0%	-8.8	2.33µM*	17.3%
Cc1ccc(NC(=O)CCCn2c(=O)c3cccn3c3cccnc32)c(Cl)c1	/	-32.5	/	/
